In the library only some 4.7% were active in any assay of this set; here they are far more common.
D1 potentiator = Potentiators of Human D1 Dopamine Receptor: qHTS | HEK293 TREx D1 cells, calcium flux, dopamine EC20 potentiation | D(1A) dopamine receptor (Homo sapiens), P21728 | hit rate 0.036% among 360,000 | potentiation, % at 10 µM | AID 504651, 2011; in the data active = potentiation above about 30%; note: 0% is about no effect
TRHR PAM = qHTS for Small Molecule Agonists and Allosteric Enhancers of Human TRH Receptor: Primary Screen for Enhancers; Thyrotropin-releasing hormone receptor (Homo sapiens), P34981; AID 493056, 2011; TRHR cells, fluo-8 calcium fluorescence, EC20 TRH enhancement; hit rate 0.66% among 360,000; enhancement, % at 2 µM; in the data active = enhancement above about 30%; note: 0% is about no effect
Target sequence (P34981 whole entry, looked up): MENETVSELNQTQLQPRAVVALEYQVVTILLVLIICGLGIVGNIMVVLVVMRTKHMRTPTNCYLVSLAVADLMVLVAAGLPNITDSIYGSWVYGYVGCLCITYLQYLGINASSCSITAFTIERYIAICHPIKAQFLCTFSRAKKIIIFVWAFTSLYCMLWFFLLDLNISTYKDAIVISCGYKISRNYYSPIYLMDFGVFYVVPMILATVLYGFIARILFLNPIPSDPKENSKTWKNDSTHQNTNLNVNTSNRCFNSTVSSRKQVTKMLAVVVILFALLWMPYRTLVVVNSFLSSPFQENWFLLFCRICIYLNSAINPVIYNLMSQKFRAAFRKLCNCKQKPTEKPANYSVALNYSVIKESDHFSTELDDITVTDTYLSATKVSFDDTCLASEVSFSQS
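Enhancer read-out: after compound pinning and an initial kinetic agonist-mode read, an EC20 of TRH (10 nM final) was injected and fluo-8 calcium signal (Ex 480/Em 530) followed at 1 s/cycle for 100 cycles in TRHR-expressing cells.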
D1 antag = Antagonist of Human D 1 Dopamine Receptor: qHTS | D(1A) dopamine receptor (Homo sapiens), P21728 | HEK293 TREx D1 cells, calcium flux, dopamine EC80; active compounds read low | activity change, negative = inhibition, % at 10 µM | hit rate 3.2% among 360,000 | AID 504652, 2011; in the data active = activity change below about -30%; note: % is set by controls: 0 for no effect and ±100 for the full control effect
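Kinetic fluorescence of a calcium dye serves as the read-out. D1-expressing Hek293 Trex cells, induced overnight at 30 C, are exposed to compound for 180 s before an EC80 dopamine addition, then read 180 s further.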
TRHR agonist = qHTS for Small Molecule Agonists and Allosteric Enhancers of Human TRH Receptor: Primary Screen for Agonists; hit rate 0.18% among 360,000; TRHR cells, calcium flux fluo-8, FDSS agonist mode; activation, % at 2 µM; Thyrotropin-releasing hormone receptor (Homo sapiens), P34981; note: 0% is about no effect
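Agonist-mode FDSS calcium read (Ex 480/Em 530, 1 s cycles) in 1536-well TRHR cells with fluo-8 dye, after 10-cycle baseline and 23 nL compound addition; TRH at EC20 (10 nM final) added afterwards for the enhancer phase.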
D1 agonist = Allosteric Agonists of the Human D1 Dopamine Receptor: qHTS | D(1A) dopamine receptor (Homo sapiens), P21728 | HEK293 T-REx D1 cells, calcium flux, agonist mode | activation, % at 2 µM | hit rate 1% among 360,000 | AID 504660, 2011; note: 0% is about no effect
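Agonism was scored from calcium flux recorded over 180 s (1 read/s) after pintool compound addition, following a 10-cycle baseline. Cells were inducible force-coupled HEK293 TREx D1, plated overnight at 30 C and loaded with no-wash calcium dye.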
* hit, by the source's call; . = no result shown. Cut-off read from the data, not from the text of the source, unless noted: active = activation above about 30%; inactive = the rest.

SMILES	D1 potentiator	TRHR PAM	D1 antag	TRHR agonist	D1 agonist
COc1ccc(N2CCN(c3oc(/C=C/c4cc(OC)c(OC)c(OC)c4)nc3C#N)CC2)cc1	2.0	7.9	7.4	0.1	-0.5
CCCN1CCCc2cc(CN(CCCN3CCOCC3)C(=O)Nc3ccc(Cl)c(Cl)c3)ccc21	-4.8	2.5	5.1	0.5	0.9
COc1cnc(-c2ccccn2)nc1Sc1ccccc1Cl	3.2	-5.0	25.7	-0.4	32.3*
COc1ccc(CNC(=O)c2cc3c(=O)n(Cc4cccs4)ccc3nc2C)cc1	-3.9	5.0	11.9	-0.4	0.9
O=C1C(Cl)=C(NCCN2CCCCC2)C(=O)c2ccccc21	-5.5	0.0	-5.6	0.1	0.6
O=C(N/C(=C\c1ccccc1)C(=O)N1CCOCC1)c1ccco1	-1.6	30.4*	-11.0	-1.0	3.3
CN(CC(=O)Nc1ccc(N2CCOCC2)cc1)C(=O)c1cc(F)c(F)cc1Cl	-7.5	-1.2	-41.9*	0.0	0.1
CCOc1ccc(-c2cc3nc(C4CCN(C(=O)OC(C)(C)C)CC4)c(C(=O)Nc4ccc(C)cc4C)cn3n2)cc1	2.9	14.2	2.7	-0.4	-1.0
CCN(CC)c1ccc(NC(=O)c2cnn(-c3ccccc3)c2-n2cccc2)c(C)c1	-3.6	8.1	0.6	-1.9	4.1
COc1ccccc1NC(=O)c1ccc(NC(=O)CSc2ncn[nH]2)cc1	-3.8	-2.2	-44.7*	-0.3	3.4
CCOC(=O)c1cccc(NC(=O)c2ccc3c(Cl)c4c(nc3c2)CCC4)c1	-2.7	-7.3	5.2	-1.5	5.9
O=C(Nc1ccccc1N1CCOCC1)c1cc(Br)c(Br)s1	3.4	-0.6	-30.9*	0.3	3.4
CCOc1ccc(OCc2ccc(C(=O)N(CC)CC)cc2)cc1	-6.3	-3.2	-42.1*	-0.1	16.0
COC(=O)C1=NN(C(=O)c2ccc(C)cc2)C(O)(c2ccc(Cl)cc2)C1 (stereo not given)	-7.0	3.5	-2.5	5.8	57.1*
C/C(=N\Nc1ccc([N+](=O)[O-])cc1)c1ccc2c(c1)OCO2	-3.5	-3.0	-38.3*	11.8	37.7*
COc1ccc(C(=O)Nc2ccc(-n3nncc3-c3ccc(OC)c(OC)c3)cc2)cc1	-1.1	12.4	-8.8	0.1	2.2
Cn1c(-c2c(N)n(CCc3ccccc3)c3nc4ccccc4nc23)nc2ccccc21	-4.6	2.0	10.6	20.1	77.0*
Cc1ccc(N2C(=O)/C(=C\c3ccc(C(C)C)cc3)N=C2SC2CCOC2=O)cc1 (stereo not given)	-10.5	-3.2	-38.3*	0.1	1.9
COc1ccc(C(=O)NNC(=O)C2CCCO2)cc1 (stereo not given)	-3.0	-1.8	-31.2*	-0.6	0.3
Cc1c(O)ccc(NS(=O)(=O)c2ccccc2)c1C	-4.0	-0.9	-36.4*	0.5	1.3
Cc1oc2ccc(O)c(CN3CCCCCC3)c2c1C(=O)Nc1cccc(C(F)(F)F)c1	-0.3	7.0	-19.4	-0.9	28.0
CC1CCc2nc(NC(=O)CN3CCOCC3)sc2C1 (stereo not given)	-6.2	-6.1	-34.0*	0.2	0.0
O=C(COc1ccc(F)cc1)Nc1ccccc1C(=O)OCc1cc(=O)n2nc(C3CC3)sc2n1	0.3	-0.9	-9.6	0.3	0.5
C/C(=N\NC(=O)c1nnn(-c2nonc2N)c1-c1ccccc1)c1ccco1	3.0	23.4	34.0	14.0	66.0*
CC(=O)OCC1O[C@@H](O[C@@H]2C[C@H]3C(C)(C)[C@H](OC(C)=O)CC[C@]3(C)[C@H]3CC[C@]45C[C@]4(CC[C@H]5[C@@H](C)C[C@@H](O)[C@H](O)C(C)(C)O)[C@@]32C)[C@H](O)[C@@H](O)[C@@H]1O (stereo not given in full)	19.3	10.4	14.2	-0.4	334.4*
SMILES	D1 potentiator	TRHR PAM	D1 antag	TRHR agonist	D1 agonist
O=C(CCS(=O)(=O)c1ccccc1)N1CCN(c2cccc(C(F)(F)F)c2)CC1	-9.7	-6.2	-19.8	-1.3	20.5
COc1cccc(C(=O)Nc2ccc(N3CCN(Cc4ccccc4)CC3)cc2)c1	-6.8	2.4	-2.6	1.7	2.8
COc1ccccc1CNC(=O)C(=O)NCC(c1cccs1)S(=O)(=O)c1ccc(F)cc1 (stereo not given)	-2.4	-7.4	.	0.4	13.9
CCC1=C(OC(=O)N(CC)CC)N2C(=O)OC(=NCc3ccccc3)[C@]2(C)[C@H]2C1=CC[C@H]1C(=O)N(CC)C(=O)[C@H]12	-7.9	-6.4	-34.5*	-0.4	1.1
Cc1cc(C)c(OCCN2CCCC2)c(Cl)c1	4.2	-1.7	-59.5*	0.1	4.7
O=[S+]([O-])(NC[C@H]1CCC[C@H](CN[S+](=O)([O-])c2c(F)cccc2F)C1)c1ccc2c(c1)OCCO2	2.2	7.0	1.5	1.0	7.0
Cc1cccc(OCC(O)Cn2c(=N)n(Cc3ccccc3)c3ccccc32)c1 (stereo not given)	-3.5	0.4	-3.1	2.5	67.5*
C(=C\c1ccc2ccccc2n1)/c1ccccc1	5.2	-4.2	42.4	0.9	3.4
CCN(C(=O)COC(=O)/C=C/c1cccc(Cl)c1)c1c(N)n(Cc2ccccc2)c(=O)[nH]c1=O	-3.1	-3.2	0.4	-0.8	8.1
Cc1cc(=O)c2cc(C(=O)Nc3ccc(C)c(C)c3)ccc2[nH]1	0.5	4.4	-10.6	0.4	0.9
Cc1ccc(CNC(=O)c2cccnc2Sc2cccc(Cl)c2)cc1	-5.8	1.2	18.7	6.0	45.9*
CCCCOc1cccc(C(=O)Nc2cccc(-c3nc4ncccc4o3)c2C)c1	-1.2	43.3*	6.0	-1.6	-1.0
Cc1ccc(CCNC(=O)c2ccc(CSCc3ccc(C)cc3)o2)cc1	-1.8	-3.3	-4.8	2.8	30.5*
O=C(Cn1ncc(Cl)c(Cl)c1=O)Nc1ccc2c(c1)OCO2	-8.9	2.0	-50.0*	-0.1	0.0
COc1cccc(CNC(=O)c2cc(C)nc3ccccc23)c1	-6.0	9.6	-39.2*	-0.6	2.7
CCOC(=O)c1c(C)[nH]c(C(=O)OCc2ccccc2F)c1C	9.4	19.1	7.4	-0.5	30.6*
COc1ccccc1CNC(=O)c1ccc(Cn2c(SCc3ccccc3)nc3cccnc32)cc1	-0.1	28.6	0.1	-0.6	19.5
Nc1c(-c2nc(-c3cccs3)no2)nnn1-c1ccccc1Cl	-1.3	-3.5	1.0	0.5	1.7
Cc1cc(Nc2ccccc2)c2c([N+](=O)[O-])cc(C)c(C)c2n1	-5.5	39.1*	-1.8	-1.1	3.3
Cn1c(=O)n(C)c2cc(NC(=O)COc3ccc(F)cc3F)ccc21	-6.0	1.3	-14.3	-0.1	1.4
CC(C)CC1C(C#N)=C(N)SC(N)=C1C#N	-3.3	4.1	-8.6	-0.7	38.4*
CCS(=O)(=O)c1ncc(Cl)c(C(=O)N2CCN(c3ccc(OC)cc3)CC2)n1	-1.2	-3.0	-8.7	0.0	-2.2
COc1cccc(C(=O)Nc2ccc(Oc3cccc(C(F)(F)F)c3)nc2)c1	-4.5	2.5	-42.4*	-1.4	41.6*
Cc1ccc(S(=O)(=O)NNC(=O)Nc2ccc(Cl)cc2)cc1	-5.0	-5.9	4.1	0.2	1.4
Cc1nn(C)c(C)c1NC(=O)COc1ccc(Cl)cc1	1.1	2.4	-33.5*	-0.1	14.3
O=C(NCCCN1CCN(c2cccc(Cl)c2)CC1)c1ccc2nc(Cc3ccccc3)oc2c1	-4.6	1.2	-32.6*	0.6	17.8
CCOC(=O)N1CCC(NS(=O)(=O)c2ccc(C)cc2)CC1	-4.1	0.3	-39.0*	-2.0	6.1

Assay outcomes (PubChem)
